The source of these data is PubChem BioAssay.

A short description of assay [1]: inhibitors of TNFa-induced NFkB p65 translocation, primary screen, imaging, HUVEC, MLSMR starter and 10KST1 sets (AID 438;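 active means inhibition above 20% together with a positive visual image hit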;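 further: compound added about 3h40 before a 20 min TNFalpha stimulation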;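 on inhibition: signal is the nuclear over cytoplasmic p65 intensity ratio per well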). Conditions: HUVEC TNFa-induced p65 nuclear translocation; cell count: measured here: nuclei count (cytotoxicity indicator), at 2.08 µM; inhibition: at 2 µM, stronger effect = higher value, 0% TNFa-plus-vehicle, 100% no-TNFa wells.
A short description of assay [2]: inhibitors of mutant huntingtin aggregation, primary screen, imaging, exon1htt(103Q)mCFP cells, high-content imaging (AID 483;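 active means visual image review flags a hit and inhibition of aggregation exceeds 20%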;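 further: compound exposure lasted 3 days before fixation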;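 on nuclei count: percent of the per-plate median nuclei count of sample wells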). Conditions: exon1htt(103Q)mCFP cell line, aggregate imaging, at 2 µM; inhibition of aggregation: stronger effect = higher value; nuclei count: measured here: cell count, toxicity.
The nature of assay [3]: inhibitors of E-selectin induction by TNFa, primary screen, imaging, HUVEC, immunofluorescence, MLSMR starter and 10KST1 sets (AID 487).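 On inhibition: signal is fraction of cell area covered by stained E-selectin grains.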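 On nuclei count: 100% = median nuclei count of all wells on the same plate.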 Conditions: HUVEC TNFalpha-induced E-selectin immunofluorescence imaging, at 2 µM; inhibition: stronger effect = higher value; nuclei count: measured here: cell number, toxicity.
In assay [4] the target is Voltage-gated potassium channel subunit beta-2 (Rattus norvegicus) (UniProt P62483). Description: KvBeta enzyme negative modulators, primary screen, biochemical, NADPH fluorescence (AID 622;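 active means fluorescence slope higher than the sample average by over 3 SD, cut at about -0.22 in these data, passing the limit was not always enough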;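 further: slope of raw intensity against log time taken from 70 to 1610 s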). Conditions: recombinant KvBeta, 4-cyanobenzaldehyde reduction, at 10 µM, stronger effect = higher value.
Assay [5] has the same target. As to the kind of experiment: KvBeta positive modulators, primary screen, biochemical, NADPH fluorescence (AID 623;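 active means NADPH fluorescence slope more negative than the mean of all samples by about 3 SD, 99.7% confidence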;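 further: fluorescence intensity change per second fitted from 20 to 320 s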). The following applies: Recombinant KvBeta, NADPH fluorescence decrease slope, 10 min; at 10 µM; stronger effect = lower value.
The target in assay [6] is Alpha-2C adrenergic receptor (Homo sapiens) (UniProt P18825). Description: modulators of alpha2C/GIRK thallium flux, primary screen, cell-based, HEK293 alpha2C/GIRK1/2 (AID 624;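 active means fluorescence slope after compound addition differing from the mean of all screened samples at 99.7% confidence, in either direction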;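 further: slope of fluorescence ratio to pre-addition baseline per second over 15 to 24 s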). Conditions: thallium flux BTC fluorescence, at 10 µM, actives lie on both sides.
Assay [7] is described as follows: inhibitors of Sendai virus-induced IRF3 signaling, primary screen, TLR/RLR signaling modifier project, cell-based, Sendai virus stimulus, luciferase, 10K MLSCN set (AID 602276;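 active means inhibition at or above 50% at 10 µM; inactive means inhibition below 50%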;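 further: firefly luciferase from ISG56 promoter only with Renilla not read in this screen; 0% = Sendai virus plus DMSO and 100% = medium plus DMSO without virus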). Conditions: HEK293 RL24 IRF3 luciferase reporter, at 10 µM, stronger effect = higher value. In general terms: In a reporter assay the amount or activity of a reporter protein is the signal.
The nature of assay [8]: inhibitors of poly I:C-induced TLR3 signaling, primary screen, cell-based, poly I:C stimulus, luciferase, 10K MLSCN set (AID 602277;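 active means inhibition of the reporter signal at or above 50%; inactive means inhibition below 50%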). The following applies: HEK293-TLR3 RL24 IRF3 luciferase reporter, at 10 µM, stronger effect = higher value.

Each structure is given as a SMILES string. The source made the active and inactive calls.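 How the source made its calls, unless noted: active means visually confirmed hit in the image check and inhibition above 20%; inconclusive means visually confirmed hit but inhibition not above 20%; inactive means no visual hit in the image check.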

Sequence of Alpha-2C adrenergic receptor (Homo sapiens) (P18825 whole entry, looked up): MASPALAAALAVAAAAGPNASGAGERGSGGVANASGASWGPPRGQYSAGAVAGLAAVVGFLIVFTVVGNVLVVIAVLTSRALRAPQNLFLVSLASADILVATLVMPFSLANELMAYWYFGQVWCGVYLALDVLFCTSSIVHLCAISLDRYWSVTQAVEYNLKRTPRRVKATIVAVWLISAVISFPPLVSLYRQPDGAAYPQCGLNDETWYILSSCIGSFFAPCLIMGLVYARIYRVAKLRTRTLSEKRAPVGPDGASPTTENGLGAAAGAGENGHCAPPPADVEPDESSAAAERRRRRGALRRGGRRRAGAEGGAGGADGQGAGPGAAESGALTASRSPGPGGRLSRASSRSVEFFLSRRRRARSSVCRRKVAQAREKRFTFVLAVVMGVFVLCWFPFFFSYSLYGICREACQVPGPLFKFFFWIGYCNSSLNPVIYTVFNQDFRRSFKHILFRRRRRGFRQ
Sequence of Voltage-gated potassium channel subunit beta-2 (Rattus norvegicus) (P62483 whole entry, looked up): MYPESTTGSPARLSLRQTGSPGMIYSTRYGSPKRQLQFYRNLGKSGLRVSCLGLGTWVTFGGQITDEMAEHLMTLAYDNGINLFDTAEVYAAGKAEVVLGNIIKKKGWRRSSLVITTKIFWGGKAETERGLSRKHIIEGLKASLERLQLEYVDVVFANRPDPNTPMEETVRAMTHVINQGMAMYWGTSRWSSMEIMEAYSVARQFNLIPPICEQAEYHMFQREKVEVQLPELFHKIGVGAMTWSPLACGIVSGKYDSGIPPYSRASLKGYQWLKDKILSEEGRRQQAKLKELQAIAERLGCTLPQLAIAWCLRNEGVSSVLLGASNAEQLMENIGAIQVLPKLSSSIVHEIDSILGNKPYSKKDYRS

As a reminder, the inhibition is the change of the read-out against control, counted positive when it falls. In the case of `CN1CCN(c2nc3c(c(=O)[nH]c(=O)n3C)n2CCSc2nc3ccccc3s2)CC1`, in assay [1], the cell count stood at 503. Further, the inhibition is -0.3% (inactive) in assay [1], 30.5% (inactive) in assay [3], 12.4% (inactive) in assay [7] and 33.3% (inactive) in assay [8]. Also, in assay [2], the inhibition of aggregation was 25.5% (inactive). Further, the nuclei count was 106% in assay [2] and 100% in assay [3]. Besides, in assay [4], the fluorescence slope was -0.578 (inactive). The NADPH fluorescence slope in assay [5] is -3e-05 (inactive). In assay [6], the slope is 0.00601 (inactive).
Take `O=S(=O)(c1cccc(S(=O)(=O)N2CCC(N3CCCCC3)CC2)c1)N1CCOCC1`: the cell count in assay [1] is 725. In addition, the inhibition in assay [1] is -4.8% (inactive); in assay [3] it was -3.7% (inactive); in assay [7], 7.24% (inactive); in assay [8] it was 28.4% (inactive). Also, the inhibition of aggregation in assay [2] was -6.3% (inactive). Besides, the figures for the nuclei count in assay [2] and in assay [3] were 123% and 106%, respectively. The fluorescence slope in assay [4] is -0.469 (inactive). The NADPH fluorescence slope in assay [5] is -1.3e-06 (inactive). In addition, the slope in assay [6] is 0.00684 (inactive).
Turning to `Cn1nnnc1SCC(=O)N1CCN(c2ccccc2)CC1`, in assay [1], the cell count is 400. Further, the inhibition in assay [1] is -0.2% (inactive); in assay [3] it was -49.9% (inactive); in assay [7], 11.7% (inactive); in assay [8], 27.5% (inactive). For the same compound, in assay [2], the inhibition of aggregation is 7% (inactive). The results for the nuclei count in assay [2] and in assay [3] were 97.4% and 97.6%, respectively. The fluorescence slope in assay [4] is -0.362 (inactive). Besides, in assay [5], the NADPH fluorescence slope was -4.2e-05 (inactive). Further, the slope in assay [6] was 0.00625 (inactive).
Consider `O=C(c1csc2ccccc12)N1CCCCCC1`, for which, in assay [1], the cell count stood at 359. Also, the inhibition is 5.6% (inactive) in assay [1], -16.8% (inactive) in assay [3], 7.71% (inactive) in assay [7] and 5.9% (inactive) in assay [8]. In addition, in assay [2], the inhibition of aggregation was 13.8% (inactive). The nuclei count in assay [2] was 100%; in assay [3] it was 106%. The fluorescence slope in assay [4] was -0.512 (inactive). Moreover, in assay [5], the NADPH fluorescence slope is 8.9e-06 (inactive). For the same compound, the slope in assay [6] was 0.0038 (inactive).
`CCc1nn(CC(=O)NCCCN2CCc3ccccc3C2)c(=O)c2cc3sccc3n12`: in assay [1], the cell count amounted to 811. In addition, the inhibition was -6.4% (inactive) in assay [1], -64% (inactive) in assay [3], 2.67% (inactive) in assay [7] and 50.9% (active) in assay [8]. In addition, the inhibition of aggregation in assay [2] was 5.9% (inactive). Moreover, the nuclei count in assay [2] was found to be 138%; in assay [3] it was 116%. Besides, in assay [4], the fluorescence slope was -0.602 (inactive). For the same compound, in assay [5], the NADPH fluorescence slope is 9.3e-06 (inactive). Besides, the slope in assay [6] was 0.00659 (inactive).
As for `Fc1ccc(-c2nnc(CN3CCN(c4ncc(C(F)(F)F)cc4Cl)CC3)o2)cc1`, the cell count in assay [1] turned out to be 405. The inhibition in assay [1] is -14.7% (inactive); in assay [3], -9.8% (inactive); in assay [7], 8.36% (inactive); in assay [8] it was -7.66% (inactive). Also, the inhibition of aggregation in assay [2] is 8.2% (inactive). The nuclei count was 111% in assay [2] and 124% in assay [3]. For the same compound, the fluorescence slope in assay [4] was -0.435 (inactive). In assay [5], the NADPH fluorescence slope was -8.4e-06 (inactive). The slope in assay [6] was 0.00518 (inactive).
For the compound `CN1CCN(S(=O)(=O)c2ccc(NC(=O)c3ccc(F)cc3)cc2)CC1`, the cell count in assay [1] was found to be 624. Moreover, the inhibition in assay [1] is 0% (inactive); in assay [3], -22.1% (inactive); in assay [7], 0.12% (inactive); in assay [8], -12.3% (inactive). Further, the inhibition of aggregation in assay [2] was -2.2% (inactive). In addition, the nuclei count in assay [2] turned out to be 105%; in assay [3] it was 85%. Also, in assay [4], the fluorescence slope is -0.424 (inactive). Moreover, the NADPH fluorescence slope in assay [5] was -2.3e-05 (inactive). In addition, the slope in assay [6] is 0.00505 (inactive).
Consider `CN(C)S(=O)(=O)Nc1ccccc1C(N)=O`, for which the cell count in assay [1] was found to be 425. The inhibition in assay [1] was -9.8% (inactive); in assay [3], -21.7% (inactive); in assay [7], 15.1% (inactive); in assay [8], 11.7% (inactive). For the same compound, the inhibition of aggregation in assay [2] was -9.1% (inactive). For the same compound, the nuclei count is 102% in assay [2] and 109% in assay [3]. In addition, the fluorescence slope in assay [4] is -0.355 (inactive). Further, the NADPH fluorescence slope in assay [5] was -3.8e-05 (inactive). For the same compound, in assay [6], the slope was 0.00484 (inactive).
For the compound `NC(=O)CSc1nnc(-c2cnccn2)n1-c1ccccc1`, the cell count in assay [1] worked out at 625. In addition, the inhibition in assay [1] is 3.8% (inactive); in assay [3], 19% (inactive); in assay [7], 20.2% (inactive); in assay [8], 20.8% (inactive). In addition, the inhibition of aggregation in assay [2] is -10.7% (inactive). Also, the nuclei count was 102% in assay [2] and 94.9% in assay [3]. Moreover, the fluorescence slope in assay [4] was -0.501 (inactive). For the same compound, the NADPH fluorescence slope in assay [5] was -4.9e-05 (inactive). The slope in assay [6] is 0.0054 (inactive).
Turning to `CCC(C)NCC(O)COCc1ccc(Cl)cc1` (centres undefined), the cell count in assay [1] turned out to be 296. Also, the inhibition in assay [1] was -2% (inactive); in assay [3] it was -9.3% (inactive); in assay [7] it was 15.4% (inactive); in assay [8] it was 20.9% (inactive). In assay [2], the inhibition of aggregation is -4% (inactive). Moreover, the nuclei count in assay [2] is 98.9%; in assay [3], 86.6%. The fluorescence slope in assay [4] is -0.484 (inactive). In addition, the NADPH fluorescence slope in assay [5] is -5.9e-06 (inactive). In addition, the slope in assay [6] was 0.00563 (inactive).
With `COC(=O)c1ccc(C2C(C#N)=C(N)Oc3cc(C)n(C)c(=O)c32)cc1` (centres undefined), in assay [1], the cell count was 551. For the same compound, the inhibition in assay [1] is -11.1% (inactive); in assay [3], -1.7% (inactive); in assay [7] it was 9.77% (inactive); in assay [8], 6% (inactive). For the same compound, the inhibition of aggregation in assay [2] is 0.4% (inactive). Also, the nuclei count in assay [2] and in assay [3] was 111% each time. For the same compound, the fluorescence slope in assay [4] was -0.499 (inactive). Besides, the NADPH fluorescence slope in assay [5] was -4.1e-05 (inactive). For the same compound, the slope in assay [6] was 0.00425 (inactive).
`COCCN(C(=O)CNC(=O)c1ccco1)C(C(=O)NC1CCCCC1)c1cccc(OC)c1` (centres undefined): the cell count in assay [1] was determined as 650. For the same compound, the inhibition in assay [1] is -9.5% (inactive); in assay [3], 37% (inactive); in assay [7], 5.23% (inactive); in assay [8], 36.9% (inactive). Besides, the inhibition of aggregation in assay [2] was 15.9% (inactive). Further, the nuclei count in assay [2] worked out at 104%; in assay [3], 101%. The fluorescence slope in assay [4] was -0.444 (inactive). Further, the NADPH fluorescence slope in assay [5] is -2e-05 (inactive). Also, the slope in assay [6] was 0.00264 (inactive).
For `COc1ccc(-c2nc(CCNC(=O)c3ccco3)cs2)cc1OC`, the cell count in assay [1] came out at 696. Besides, the inhibition in assay [1] was -9.6% (inactive); in assay [3] it was -4% (inactive); in assay [7], 22.7% (inactive); in assay [8], -5.2% (inactive). In addition, the inhibition of aggregation in assay [2] is -8.9% (inactive). The nuclei count was determined as 102% in assay [2] and 114% in assay [3]. Besides, the fluorescence slope in assay [4] was -0.524 (inactive). Also, the NADPH fluorescence slope in assay [5] was -2.4e-05 (inactive). Also, the slope in assay [6] is 0.00779 (inactive).
`CCOC(=O)c1cccc(NC(=O)CSc2nnc(C3CCCCC3)n2C)c1`: the cell count in assay [1] was found to be 291. In addition, the inhibition in assay [1] is -10.5% (inactive); in assay [3], 18% (inactive); in assay [7] it was 12.9% (inactive); in assay [8], 17.5% (inactive). For the same compound, the inhibition of aggregation in assay [2] is 7.3% (inactive). The values for the nuclei count in assay [2] and in assay [3] were 117% and 113%, respectively. Besides, the fluorescence slope in assay [4] was -0.586 (inactive). The NADPH fluorescence slope in assay [5] is -3.6e-05 (inactive). In assay [6], the slope was 0.00599 (inactive).
